The results in this text go back to article PMC5540273 (PLoS ONE, 2017).

The subject of one assay is FYN. As to conditions: concentration: 1 μM, replicates: in singlicate; n = 1.
The subject of the next assay is GAK. As to conditions: concentration: 1 μM, replicates: in singlicate; n = 1.
A further assay has as its system T1, GCN2(Kin.Dom.2,S808G).
T1 construct: gene EIF2AK4
To be noted: concentration: 1 μM, replicates: in singlicate; n = 1.

For a further assay, the system named is GRK1. To be noted: concentration: 1 μM, replicates: in singlicate; n = 1.
Another assay relates to T2, GRK2.
T2 construct: gene ADRBK1
To be noted: concentration: 1 μM, replicates: in singlicate; n = 1.

The subject of the next assay is T3, GRK3.
T3 construct: gene ADRBK2
To be noted: concentration: 1 μM, replicates: in singlicate; n = 1.

In a further assay the test system is GRK4. To be noted: concentration: 1 μM, replicates: in singlicate; n = 1.
For another assay, the system named is GRK7. To be noted: concentration: 1 μM, replicates: in singlicate; n = 1.
Another assay has as its system GSK3A. As to conditions: n = 1.
The next assay relates to GSK3B. To be noted: n = 1.
A further assay relates to T4, HASPIN.
T4 construct: gene GSG2
To be noted: concentration: 1 μM, replicates: in singlicate; n = 1.

The test system of the next assay is HCK. As to conditions: concentration: 1 μM, replicates: in singlicate; n = 1.
In another assay the test system is HIPK1. As to conditions: concentration: 1 μM, replicates: in singlicate; n = 1.
For the next assay, the system named is HIPK2. To be noted: concentration: 1 μM, replicates: in singlicate; n = 1.
The test system of another assay is HIPK3. To be noted: concentration: 1 μM, replicates: in singlicate; n = 1.
The test system of another assay is HIPK4. To be noted: concentration: 1 μM, replicates: in singlicate; n = 1.
The next assay deals with HPK1. As to conditions: concentration: 1 μM, replicates: in singlicate; n = 1.
Another assay has as its system HUNK. To be noted: concentration: 1 μM, replicates: in singlicate; n = 1.
The test system of another assay is ICK. To be noted: concentration: 1 μM, replicates: in singlicate; n = 1.
The subject of another assay is IGF1R. To be noted: concentration: 1 μM, replicates: in singlicate; n = 1.
Setting [1] is: concentration: 1 μM, replicates: in singlicate.

Like-named read-outs stand apart in the source and are kept apart here.
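Also: KINOMEscan kinase panel screen.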

`O=C(O)C(F)(F)F.O=C(O)C(F)(F)F.O=c1[nH]ccc2nc(N[C@@H]3CCCNC3)nc(Nc3ccc(S(=O)(=O)N4CCOCC4)cc3)c12` [GSK2177277]: the “%Inh” value is reported as 61% in the assay on FYN; 97.4% in the assay on GAK; 100% in the assay with GCN2(Kin.Dom.2,S808G); 96.6% in the assay with GRK1; 72% in the assay with GRK2; 88% with GRK3. For the same compound, the “%Inh” value in the assay on GRK4 was found to be 92.2%; with GRK7, 96%; in the assay with GSK3A (setting [1]), 99.3%; in the assay with GSK3B (setting [1]), 98.2%; in the assay on HASPIN, 81%; with HCK, 92.6%. Moreover, the “%Inh” value in the assay with HIPK1 came to 83%; in the assay with HIPK2, 92.9%; with HIPK3, 97.2%; in the assay on HIPK4, 54%; in the assay on HPK1 it was 98.2%; in the assay with HUNK, 0%. Also, the “%Inh” value came out at 88% with ICK and 90.8% with IGF1R.

As for `C[C@@H](Oc1cc(-n2cnc3cc(-c4ccnc(NCCS(C)(=O)=O)c4)ccc32)sc1C(N)=O)c1ccccc1Cl` [GSK907232], the “%Inh” value in the assay on FYN was determined as 14%; in the assay with GAK it was 64%; in the assay with GCN2(Kin.Dom.2,S808G) it was 71%; in the assay on GRK1, 0%; with GRK2, 0%; in the assay with GRK3, 39%. For the same compound, the “%Inh” value with GRK4 was found to be 82%; in the assay on GRK7, 0%; in the assay on GSK3A (setting [1]) it was 0%; with GSK3B (setting [1]), 16%; in the assay on HASPIN, 26%; in the assay on HCK, 34%. The “%Inh” value amounted to 0% in the assay with HIPK1; 0% in the assay on HIPK2; 7% in the assay on HIPK3; 20% with HIPK4; 87% with HPK1; 0% in the assay with HUNK. In addition, the “%Inh” value is recorded as 19% in the assay on ICK and 0% with IGF1R.

Regarding `Cc1ccc(C(=O)Nc2ccc(Nc3ccnc4cc(-c5nccs5)ccc34)cc2O)cc1.Cl` [GW494702], the “%Inh” value is 25% in the assay with FYN; 10% with GAK; 0% in the assay with GCN2(Kin.Dom.2,S808G); 17% in the assay on GRK1; 0% in the assay with GRK2; 41% with GRK3. Moreover, the “%Inh” value in the assay with GRK4 is given as 17%; in the assay on GRK7, 0%; in the assay on GSK3A (setting [1]), 0%; with GSK3B (setting [1]) it was 7%; with HASPIN, 82%; with HCK it was 93.4%. Also, the “%Inh” value in the assay on HIPK1 was 0%; with HIPK2, 37%; with HIPK3, 1%; with HIPK4, 0%; in the assay on HPK1, 1%; in the assay on HUNK it was 30%. In addition, the “%Inh” value worked out at 28% in the assay with ICK and 0% in the assay with IGF1R.

As to `CCn1c(-c2nonc2N)nc2c(C#CC(C)(C)O)ncc(OCCCCN)c21.O=C(O)C(F)(F)F.O=C(O)C(F)(F)F` [GSK507274], the “%Inh” value with FYN turned out to be 0%; with GAK, 41%; in the assay on GCN2(Kin.Dom.2,S808G), 13%; with GRK1 it was 65%; in the assay with GRK2, 0%; in the assay with GRK3 it was 44%. The “%Inh” value in the assay on GRK4 amounted to 21%; in the assay on GRK7, 75%; with GSK3A (1 µM) it was 78%; in the assay on GSK3B (1 µM), 100%; in the assay on HASPIN it was 0%; in the assay with HCK, 0%. Also, the “%Inh” value in the assay on HIPK1 turned out to be 47%; in the assay with HIPK2, 57%; in the assay with HIPK3, 100%; in the assay with HIPK4, 0%; in the assay with HPK1, 49%; with HUNK it was 0%. Moreover, the entries for the “%Inh” value in the assay with ICK and in the assay on IGF1R were 11% and 12%, respectively.

In the case of `Oc1cc(Nc2ccnc3cc(I)ccc23)ccc1F` [GW552771], the “%Inh” value in the assay on FYN is listed as 62%; with GAK, 85%; in the assay with GCN2(Kin.Dom.2,S808G), 8%; with GRK1 it was 0%; in the assay with GRK2, 0%; in the assay on GRK3, 65%. Besides, the “%Inh” value in the assay on GRK4 was determined as 10%; in the assay on GRK7, 0%; in the assay with GSK3A (setting [1]) it was 17%; with GSK3B (setting [1]), 0%; in the assay with HASPIN it was 28%; in the assay with HCK, 76%. For the same compound, the “%Inh” value was 42% in the assay with HIPK1; 59% in the assay on HIPK2; 20% with HIPK3; 10% in the assay with HIPK4; 37% in the assay with HPK1; 2% in the assay with HUNK. The “%Inh” value in the assay with ICK and in the assay with IGF1R was 0% throughout.

Take `COc1cc(Nc2nccc(-c3c(-c4cccc(NC(=O)c5c(F)cccc5F)c4)nn4ccccc34)n2)cc(OC)c1OC` [GSK323521]: the “%Inh” value in the assay on FYN was determined as 23%; with GAK, 28%; in the assay with GCN2(Kin.Dom.2,S808G), 29%; with GRK1, 13%; with GRK2, 0%; in the assay with GRK3, 0%. Further, the “%Inh” value with GRK4 was found to be 16%; in the assay on GRK7, 0%; in the assay with GSK3A (setting [1]) it was 0%; with GSK3B (setting [1]), 23%; in the assay on HASPIN, 0%; in the assay on HCK, 0%. Also, the “%Inh” value with HIPK1 was 12%; in the assay with HIPK2, 0%; in the assay on HIPK3, 16%; in the assay with HIPK4 it was 14%; with HPK1 it was 50%; with HUNK it was 24%. In addition, the “%Inh” value is 0% with ICK and 32% in the assay with IGF1R.

For the compound `CC(C)c1nc(-c2cccc(NS(=O)(=O)c3c(F)cccc3F)c2F)c(-c2ccnc(Nc3ccc(N4CCOCC4)nc3)n2)s1` [GSK2008607], the “%Inh” value in the assay on FYN is 98.2%; with GAK, 96.1%; in the assay on GCN2(Kin.Dom.2,S808G) it was 100%; in the assay with GRK1, 100%; in the assay with GRK2, 0%; in the assay with GRK3, 0%. Further, the “%Inh” value came out at 0% with GRK4; 0% in the assay with GRK7; 53% in the assay with GSK3A (setting [1]); 21% in the assay on GSK3B (setting [1]); 0% in the assay with HASPIN; 99.5% with HCK. The “%Inh” value with HIPK1 came to 91.1%; with HIPK2, 92.3%; in the assay on HIPK3 it was 94.5%; in the assay on HIPK4 it was 94.7%; with HPK1, 88%; with HUNK it was 0%. The entries for the “%Inh” value in the assay with ICK and in the assay with IGF1R were 77% and 8%, respectively.

On to `Cc1ccc(S(=O)(=O)Nc2ccc(Nc3nccc(Nc4cccc5[nH]ncc45)n3)cc2)cc1` [GSK581271], for which the “%Inh” value is listed as 41% in the assay on FYN; 44% with GAK; 0% in the assay on GCN2(Kin.Dom.2,S808G); 0% with GRK1; 0% in the assay on GRK2; 42% in the assay with GRK3. Moreover, the “%Inh” value is given as 0% in the assay on GRK4; 0% in the assay on GRK7; 24% in the assay with GSK3A (setting [1]); 10% with GSK3B (setting [1]); 0% in the assay on HASPIN; 0% in the assay with HCK. For the same compound, the “%Inh” value with HIPK1 came out at 0%; in the assay with HIPK2, 0%; in the assay with HIPK3, 1%; in the assay with HIPK4, 0%; with HPK1, 23%; with HUNK, 2%. Further, the “%Inh” value is 0% with ICK and 10% in the assay with IGF1R.

For `O=C(Nc1cccc(-c2nn3ccccc3c2-c2ccnc(Nc3cccc(C(F)(F)F)c3)n2)c1)c1c(F)cccc1F` [GSK292658], the “%Inh” value is reported as 56% in the assay with FYN; 3% in the assay with GAK; 10% in the assay on GCN2(Kin.Dom.2,S808G); 3% with GRK1; 0% in the assay on GRK2; 0% with GRK3. Also, the “%Inh” value with GRK4 is reported as 15%; in the assay with GRK7, 3%; with GSK3A (setting [1]) it was 5%; in the assay with GSK3B (setting [1]), 4%; in the assay on HASPIN, 0%; with HCK it was 96.9%. In addition, the “%Inh” value was 0% with HIPK1; 0% with HIPK2; 0% in the assay with HIPK3; 0% in the assay on HIPK4; 21% in the assay on HPK1; 0% in the assay on HUNK. For the same compound, the “%Inh” value in the assay with ICK and in the assay with IGF1R was 0% each time.

As for `O=C(Nc1cccc(Oc2ccc3nc(NC(=O)C4CC4)cn3n2)c1)c1ccccc1C(F)(F)F`, the “%Inh” value with FYN was determined as 33%; in the assay on GAK it was 4%; with GCN2(Kin.Dom.2,S808G), 7%; in the assay with GRK1, 9%; in the assay with GRK2, 0%; with GRK3, 0%. Further, the “%Inh” value is 46% with GRK4; 0% with GRK7; 7% in the assay on GSK3A (setting [1]); 0% in the assay on GSK3B (setting [1]); 0% with HASPIN; 69% in the assay with HCK. Besides, the “%Inh” value worked out at 28% in the assay with HIPK1; 0% with HIPK2; 0% with HIPK3; 1% with HIPK4; 10% with HPK1; 0% in the assay on HUNK. In addition, the “%Inh” value in the assay with ICK and in the assay on IGF1R was 0% each time.
